We go through 33 compounds from PubChem BioAssay (NCATS).

Where a SMILES comes first, the peptide text is derived from it. Bridges are numbered along the chain shown (N, C = ends). [ ]: non-standard residue; d: D form. The star is where a group is joined. X1 = CCC(C)C(N)C1=NC(C(=O)*)CS1; dOrn = NCCC[C@@H](N)C(=O)O

The nature of one assay: qHTS drug screen for cell cycle checkpoint inhibitors in PARPi-resistant BRCA-mutant ovarian cancer cell lines. (AID 1963452). To be noted: PEO1/OlaR viability, CellTiter-Glo luminescence, 96 h; measured here: PEO1 parental Z-AUC; stronger effect = lower value. The essentials: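 PEO1, PEO4 and PEO1/OlaR ovarian cancer cells, 600 per well, exposed 96 h at 37C to a dilution series. Viability read by CellTiter-Glo luminescence, normalized to DMSO and empty wells; activity summarized as Z-AUC.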
Background: Quantitative high-throughput screening tests each substance at several concentrations.
Consider `CN(NC(=O)CC(=O)NN(C)C(=S)c1ccccc1)C(=S)c1ccccc1`, for which the Z-AUC came out at 1.08.
Same read-out and setting: in the case of `CCOc1cc2ncc(C#N)c(Nc3ccc(OCc4ccccn4)c(Cl)c3)c2cc1NC(=O)/C=C/CN(C)C` it was 0.366; in that of `Cc1cccc(-c2[nH]c(CNc3ccccc3F)nc2-c2ccc3ncnn3c2)n1`, 0.223.
Same read-out and setting: for `OC[C@H]1O[C@@H](Oc2cc(O)cc(/C=C/c3ccc(O)cc3)c2)[C@H](O)[C@@H](O)[C@@H]1O` the value was 1.63; for `O=C(O)C[C@H](O)C[C@H](O)/C=C/c1c(C2CC2)nc2ccccc2c1-c1ccc(F)cc1`, -0.553.
For the compound `CC(=O)c1cnc2ccc(-c3cc(Cl)c(O)c(Cl)c3)nc2c1NC1CCC(CN(C)C)CC1` (stereo unspecified), the Z-AUC was -1.7.
As to `CC1(C)O[C@@H]2C[C@H]3[C@@H]4CCC5=CC(=O)C=C[C@]5(C)[C@H]4[C@@H](O)C[C@]3(C)[C@]2(C(=O)CO)O1`, the Z-AUC was determined as 1.46.
Still for that read-out and setting: for `COc1ncc(-c2ccc3c(Nc4cc(Oc5cc(F)cc(F)c5)cc(C(=O)O)c4)c(S(=O)(=O)NC4CC4)cnc3c2)c(OC)n1` the value was -0.369.
Still for that read-out and setting: for `CN(C)c1cccc(-c2c3c(=O)n(-c4ccccc4Cl)[nH]c3cc(=O)n2C)c1` the value was -0.313.
On the same count and under the same terms, for `CN1CC[C@@H](NC(=O)Nc2ccc(C#N)cc2)C[C@@H]1c1nc2ccccc2[nH]1` the value was 0.0879; for `Cc1cc(Nc2ncc(Cl)c(Nc3ccccc3S(=O)(=O)C(C)C)n2)c(OC(C)C)cc1C1CCNCC1`, -0.797; for `CC(C)C(=O)OCC(=O)[C@@]12O[C@H](C3CCCCC3)O[C@@H]1C[C@H]1[C@@H]3CCC4=CC(=O)C=C[C@]4(C)[C@H]3[C@@H](O)C[C@@]12C`, 0.238.
On to `CC1=C(/C=C/C(C)=C/C=C/C(C)=C/C=C/C=C(C)/C=C/C=C(C)/C=C/C2=C(C)CCCC2(C)C)C(C)(C)CCC1`, for which the Z-AUC stood at 1.11.
In the case of `N#Cc1ccnc(N2C(=O)CC[C@H]2C(=O)N(c2cncc(F)c2)[C@H](C(=O)NC2CC(F)(F)C2)c2ccccc2Cl)c1`, the Z-AUC is 1.11.
On the same count and under the same terms, for `CCN(c1cc(C#CCN2CCOCC2)cc(C(=O)NCc2c(C)cc(C)[nH]c2=O)c1C)C1CCC(N(C)CCOC)CC1` (stereo unspecified) the value was 1.88; for `CCC(C)C(N)C1=NC(C(=O)N[C@@H](CC(C)C)C(=O)N[C@H](CCC(=O)O)C(=O)N[C@H](C(=O)N[C@H]2CCCCNC(=O)[C@H](CC(N)=O)NC(=O)[C@@H](CC(=O)O)NC(=O)[C@H](Cc3cnc[nH]3)NC(=O)[C@@H](Cc3ccccc3)NC(=O)[C@H]([C@@H](C)CC)NC(=O)[C@@H](CCCN)NC2=O)[C@@H](C)CC)CS1` (stereo partly specified) (X1-L[dE]IK[dOrn]I[dF]H[dD]N; lactam 4-C), 1.01.
As for `C[C@@H]1CCN(C(=O)CC#N)C[C@@H]1N(C)c1ncnc2[nH]ccc12`, the Z-AUC came out at 0.765.
Still for that read-out and setting: in the case of `OCc1ccccc1O[C@@H]1O[C@H](CO)[C@@H](O)[C@H](O)[C@H]1O` it was 1.17; in that of `C[C@H]1CN(C[C@H](Cc2ccccc2)C(=O)NCC(=O)O)CC[C@@]1(C)c1cccc(O)c1`, -0.254.
Same read-out and setting: for `CCCCC(=O)OCC(=O)[C@]1(O)Cc2c(O)c3c(c(O)c2[C@@H](O[C@H]2C[C@H](NC(=O)C(F)(F)F)[C@H](O)[C@H](C)O2)C1)C(=O)c1c(OC)cccc1C3=O` the value was -2.19; for `CNC(=O)c1ccc(Nc2ncc(C(F)(F)F)c(NCc3nccnc3N(C)S(C)(=O)=O)n2)cc1`, 0.488; for `Nc1ccn([C@@H]2C(F)=C(CO)[C@@H](O)[C@H]2O)c(=O)n1`, -0.156.
In the case of `COc1cc(N2CCC(N(C)C)CC2)ccc1Nc1ncc(Cl)c(Nc2ccccc2P(C)(C)=O)n1`, the Z-AUC is -1.75.
The same measure, in the same setting: in the case of `O=C(O)c1ccc(CCCc2ccc(OCCc3ccc(F)cc3)cc2)o1` it was 0.863.
`NS(=O)(=O)OC[C@@H]1C[C@@H](n2ccc3c(N[C@H]4CCc5ccccc54)ncnc32)C[C@@H]1O`: the Z-AUC is -1.6.
On to `COc1cc(N2CCC(O)CC2)ccc1Nc1cc(Nc2ccccc2S(=O)(=O)C(C)C)c2cc[nH]c2n1`, for which the Z-AUC stood at 1.41.
Regarding `Cc1cc(C)cc(NC(=O)Cc2ccc(OC(C)(C)C(=O)O)cc2)c1`, the Z-AUC was -0.359.
The same measure, in the same setting: for `O=C(C1CC1)N1CC[C@@H](Cc2n[nH]c(=O)n2-c2ccc(-c3ccc4occc4c3)cc2)C1` the value was 0.792; for `CCOC(=O)c1ccnc(CNCC(=O)N(CC)CCN(C)C)c1`, 0.751.
Consider `Cc1nn(C)c2c1C(c1ccc(C(F)(F)F)cc1)C(C#N)=C(N)O2` (stereo unspecified), for which the Z-AUC turned out to be 1.31.
Regarding `OC[C@H]1O[C@@H](n2cnc3c2NC=NC[C@H]3O)C[C@@H]1O`, the Z-AUC stood at 0.0818.
For `CC(C)Nc1cc(-c2c[nH]c(C(=O)N[C@H](CO)c3cccc(Cl)c3)c2)c(Cl)cn1`, the Z-AUC was -1.89.
Still for that read-out and setting: in the case of `C[C@H]1[C@H](C)CC[C@]2(C(=O)O)CC[C@]3(C)C(=CC[C@@H]4[C@@]5(C)C[C@@H](O)[C@H](O)[C@@](C)(CO)[C@@H]5CC[C@]43C)[C@H]12` it was 0.608.

The assay is the same for the next values; noted with them: PEO1/OlaR viability, CellTiter-Glo luminescence, 96 h; measured here: PEO4 Z-AUC; stronger effect = lower value.
Take `CN(NC(=O)CC(=O)NN(C)C(=S)c1ccccc1)C(=S)c1ccccc1`: the Z-AUC was 1.36.
On to `CCOc1cc2ncc(C#N)c(Nc3ccc(OCc4ccccn4)c(Cl)c3)c2cc1NC(=O)/C=C/CN(C)C`, for which the Z-AUC is -0.0482.
Still for that read-out and setting: for `Cc1cccc(-c2[nH]c(CNc3ccccc3F)nc2-c2ccc3ncnn3c2)n1` the value was -0.0692; for `OC[C@H]1O[C@@H](Oc2cc(O)cc(/C=C/c3ccc(O)cc3)c2)[C@H](O)[C@@H](O)[C@@H]1O`, 1.47.
Still for that read-out and setting: in the case of `O=C(O)C[C@H](O)C[C@H](O)/C=C/c1c(C2CC2)nc2ccccc2c1-c1ccc(F)cc1` it was -1.48.
Turning to `CC(=O)c1cnc2ccc(-c3cc(Cl)c(O)c(Cl)c3)nc2c1NC1CCC(CN(C)C)CC1` (stereo unspecified), the Z-AUC is -1.3.
For the compound `CC1(C)O[C@@H]2C[C@H]3[C@@H]4CCC5=CC(=O)C=C[C@]5(C)[C@H]4[C@@H](O)C[C@]3(C)[C@]2(C(=O)CO)O1`, the Z-AUC was 0.804.
With `COc1ncc(-c2ccc3c(Nc4cc(Oc5cc(F)cc(F)c5)cc(C(=O)O)c4)c(S(=O)(=O)NC4CC4)cnc3c2)c(OC)n1`, the Z-AUC is -0.317.
The same measure, in the same setting: for `CN(C)c1cccc(-c2c3c(=O)n(-c4ccccc4Cl)[nH]c3cc(=O)n2C)c1` the value was -0.353; for `CN1CC[C@@H](NC(=O)Nc2ccc(C#N)cc2)C[C@@H]1c1nc2ccccc2[nH]1`, -1.25; for `Cc1cc(Nc2ncc(Cl)c(Nc3ccccc3S(=O)(=O)C(C)C)n2)c(OC(C)C)cc1C1CCNCC1`, -0.548.
Still for that read-out and setting: in the case of `CC(C)C(=O)OCC(=O)[C@@]12O[C@H](C3CCCCC3)O[C@@H]1C[C@H]1[C@@H]3CCC4=CC(=O)C=C[C@]4(C)[C@H]3[C@@H](O)C[C@@]12C` it was -0.69.
Same read-out and setting: in the case of `CC1=C(/C=C/C(C)=C/C=C/C(C)=C/C=C/C=C(C)/C=C/C=C(C)/C=C/C2=C(C)CCCC2(C)C)C(C)(C)CCC1` it was 0.804; in that of `N#Cc1ccnc(N2C(=O)CC[C@H]2C(=O)N(c2cncc(F)c2)[C@H](C(=O)NC2CC(F)(F)C2)c2ccccc2Cl)c1`, 1.26; in that of `CCN(c1cc(C#CCN2CCOCC2)cc(C(=O)NCc2c(C)cc(C)[nH]c2=O)c1C)C1CCC(N(C)CCOC)CC1` (stereo unspecified), 1.36.
On to `CCC(C)C(N)C1=NC(C(=O)N[C@@H](CC(C)C)C(=O)N[C@H](CCC(=O)O)C(=O)N[C@H](C(=O)N[C@H]2CCCCNC(=O)[C@H](CC(N)=O)NC(=O)[C@@H](CC(=O)O)NC(=O)[C@H](Cc3cnc[nH]3)NC(=O)[C@@H](Cc3ccccc3)NC(=O)[C@H]([C@@H](C)CC)NC(=O)[C@@H](CCCN)NC2=O)[C@@H](C)CC)CS1` (stereo partly specified) (X1-L[dE]IK[dOrn]I[dF]H[dD]N; lactam 4-C), for which the Z-AUC worked out at 0.703.
The same measure, in the same setting: for `C[C@@H]1CCN(C(=O)CC#N)C[C@@H]1N(C)c1ncnc2[nH]ccc12` the value was 1.24.
Same read-out and setting: for `OCc1ccccc1O[C@@H]1O[C@H](CO)[C@@H](O)[C@H](O)[C@H]1O` the value was 0.966; for `C[C@H]1CN(C[C@H](Cc2ccccc2)C(=O)NCC(=O)O)CC[C@@]1(C)c1cccc(O)c1`, -0.529; for `CCCCC(=O)OCC(=O)[C@]1(O)Cc2c(O)c3c(c(O)c2[C@@H](O[C@H]2C[C@H](NC(=O)C(F)(F)F)[C@H](O)[C@H](C)O2)C1)C(=O)c1c(OC)cccc1C3=O`, -1.93.
Turning to `CNC(=O)c1ccc(Nc2ncc(C(F)(F)F)c(NCc3nccnc3N(C)S(C)(=O)=O)n2)cc1`, the Z-AUC is -0.174.
The same measure, in the same setting: in the case of `Nc1ccn([C@@H]2C(F)=C(CO)[C@@H](O)[C@H]2O)c(=O)n1` it was -0.408; in that of `COc1cc(N2CCC(N(C)C)CC2)ccc1Nc1ncc(Cl)c(Nc2ccccc2P(C)(C)=O)n1`, -1.64.
As for `O=C(O)c1ccc(CCCc2ccc(OCCc3ccc(F)cc3)cc2)o1`, the Z-AUC was 0.926.
On the same count and under the same terms, for `NS(=O)(=O)OC[C@@H]1C[C@@H](n2ccc3c(N[C@H]4CCc5ccccc54)ncnc32)C[C@@H]1O` the value was -1.88.
Same read-out and setting: for `COc1cc(N2CCC(O)CC2)ccc1Nc1cc(Nc2ccccc2S(=O)(=O)C(C)C)c2cc[nH]c2n1` the value was 0.959.
The same measure, in the same setting: in the case of `Cc1cc(C)cc(NC(=O)Cc2ccc(OC(C)(C)C(=O)O)cc2)c1` it was -0.00799; in that of `O=C(C1CC1)N1CC[C@@H](Cc2n[nH]c(=O)n2-c2ccc(-c3ccc4occc4c3)cc2)C1`, 0.425.
Take `CCOC(=O)c1ccnc(CNCC(=O)N(CC)CCN(C)C)c1`: the Z-AUC amounted to 0.779.
On the same count and under the same terms, for `Cc1nn(C)c2c1C(c1ccc(C(F)(F)F)cc1)C(C#N)=C(N)O2` (stereo unspecified) the value was 1.26; for `OC[C@H]1O[C@@H](n2cnc3c2NC=NC[C@H]3O)C[C@@H]1O`, 0.0721; for `CC(C)Nc1cc(-c2c[nH]c(C(=O)N[C@H](CO)c3cccc(Cl)c3)c2)c(Cl)cn1`, -1.82.
Still for that read-out and setting: in the case of `C[C@H]1[C@H](C)CC[C@]2(C(=O)O)CC[C@]3(C)C(=CC[C@@H]4[C@@]5(C)C[C@@H](O)[C@H](O)[C@@](C)(CO)[C@@H]5CC[C@]43C)[C@H]12` it was 0.842.
